Data: PubChem BioAssay AID746 (The Scripps Research Institute Molecular Screening Center, 2007)
About 370 (0.62%) of roughly 60,000 compounds were called active. Shown is part of a subset that was picked to be rich in actives. Values without a mark were called inactive. No stated cut-off is given here; in the data, active means inhibition above about 17%; inactive means the rest.

Target: Mitogen-activated protein kinase 10 (Homo sapiens) (UniProt P53779)
Assay: inhibition of human JNK3 enzyme – biochemical, purified enzyme, primary screen (AID 746);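 further: 0% = DMSO and 100% = reference inhibitor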
Settings: purified JNK3 kinase activity, HTS; at 8 µM; hits give high values

Chain of Mitogen-activated protein kinase 10 (Homo sapiens) (P53779 whole entry, looked up): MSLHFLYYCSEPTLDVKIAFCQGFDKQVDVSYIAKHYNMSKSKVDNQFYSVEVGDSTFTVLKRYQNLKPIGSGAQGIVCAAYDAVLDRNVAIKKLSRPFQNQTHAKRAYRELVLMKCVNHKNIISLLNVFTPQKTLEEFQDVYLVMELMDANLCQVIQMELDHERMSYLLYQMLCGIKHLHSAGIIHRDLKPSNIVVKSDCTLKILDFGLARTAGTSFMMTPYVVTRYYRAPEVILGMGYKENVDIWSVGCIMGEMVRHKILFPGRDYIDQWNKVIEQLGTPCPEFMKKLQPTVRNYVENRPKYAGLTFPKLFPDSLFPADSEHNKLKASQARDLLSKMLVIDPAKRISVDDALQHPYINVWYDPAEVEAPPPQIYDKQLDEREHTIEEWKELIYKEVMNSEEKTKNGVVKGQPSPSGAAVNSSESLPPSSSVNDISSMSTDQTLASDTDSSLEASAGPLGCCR

| SMILES | inhibition |
| --- | --- |
| CCOc1ccc(NS(=O)(=O)c2ccc(OCC(=O)NCCCOC)cc2)cc1 | -5.51% |
| NC(=O)CCCC1=NS(=O)(=O)c2ccccc2N1 | 11.7% |
| Cc1cn(COC/C=C/c2ccccc2)c(=O)[nH]c1=O | -1.97% |
| C=C1c2cc(CC)ccc2NC(=O)N1c1ccc(C)cc1 | -1.58% |
| CCc1ccc(-c2nnn(Cc3nc4ccccc4s3)n2)cc1 | -6.35% |
| Cc1cc(C)c(S(=O)(=O)NCCCN2CCOCC2)cc1Br | -5.01% |
| COC(=O)C(CC(=O)Nc1cc(C)ccc1C)Nc1ccccc1OC (stereo not given) | -2.33% |
| CC(=O)Oc1ccc(C)cc1N1C(=O)c2ccc(C(=O)O)cc2C1=O | 0.63% |
| O=S(=O)(NCCOc1cccc2cccnc12)c1ccc(F)cc1 | -0.52% |
| CC(=O)c1c(C)n([O-])c2ccccc2[n+]1=O | -1.64% |
| O=C(CSCc1cccs1)N1CCCC1 | 5.67% |
| COc1cccc(OCC(=O)Nc2ccccc2C(N)=O)c1 | 26.1% (active) |
| CC(CN1CCCCC1)OC(=O)c1ccccc1Cl (stereo not given) | 2.81% |
| Cn1c(=O)[nH]c(=O)c2c1nc(CN1CCN(c3ccccc3F)CC1)n2CCc1ccccc1 | 3.94% |
| CCOC(=O)CNC(=O)CN1C(=O)CCSc2ccccc21 | -4.85% |
| CCN(CC)S(=O)(=O)c1ccc2nc(CSc3nnnn3-c3ccc(O)cc3)[nH]c2c1 | 8.62% |
| CC(=O)c1ccc(N2C(=NC(=O)C(C)C)SC3CS(=O)(=O)CC32)cc1 (stereo not given) | 3.06% |
| COc1ccc(C)c2sc(=NC(=O)c3ccc(C#N)cc3)n(C)c12 | 1.99% |
| CCC(c1nnnn1C1CCCC1)N1CCN(C(=O)c2ccco2)CC1 (stereo not given) | -1.42% |
| CCC1SC2=NCCN2C1(O)c1ccc(Cl)cc1 (stereo not given) | -0.2% |
